Bioassay records: PubChem BioAssay, National Center for Advancing Translational Sciences (NCATS)
A selection: hits, their analogues and other compounds. The true share with any hit is near 8.7%.
BAZ2B block – inhibitors of human BAZ2B bromodomain. Potency, µM (doses to about 114 µM), inactives show top-dose activity change, negative = inhibition, actives largely listed as inhibitors. AID 504333. Q9UIF8. 4.4% of 360,000 active. AlphaScreen BAZ2B-H3K14Ac peptide displacement; further: on the % scale 0 is the no-effect control and ±100 the full control effect; nearly all actives have a fitted effect of over 60% in size
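BAZ2B (50 nM) with biotin-H3(5-23)K14Ac peptide (50 nM) in PBS pH 7.4, 0.01% Tween-20, preformed 30 min, then compound 30 min at room temperature; top concentration 110uM. AlphaScreen streptavidin donor/nickel chelate acceptor beads (10 ug/mL final), 20 min dark, signal read.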
JMJD2A Tudor inh – inhibitors of human JMJD2A Tudor domain; O75164; AlphaScreen JMJD2A-Tudor / H3K4me3 peptide binding; Potency, µM (top dose mostly 114 µM), for the others: top-dose activity change, negative = inhibition, most hits filed as inhibitors; 4.4% of 390,000 active; AID 504339; further: on the % scale 0 is the no-effect control and ±100 the full control effect; nearly all actives have a fitted effect of over 50% in size
ALOX12 inh – inhibitors of human 12S-lipoxygenase ALOX12 | P18054 | purified 12hLO, xylenol orange hydroperoxide absorbance | Potency, µM (series often up to 108 µM), for the others: at the top dose activity change, negative = inhibition, hits mostly inhibitors | 1.1% of 580,000 active; further: on the % scale 0 is the no-effect control and ±100 the full control effect
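Purified human 12hLO (150 nM final) in 25 mM Hepes, 0.01% Triton X-100, pH 7.0 was preincubated 15 min at room temperature with compound. Then 40 uM arachidonic acid was added, 30 min. Hydroperoxide was read by Fe-XO absorbance ratio 573/405 nm.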
Sfp inh – inhibitors of Bacillus subtilis Sfp phosphopantetheinyl transferase. Q9F4F7. 3.5% of 310,000 active. Biochemical Sfp PPTase activity, qHTS. Potency, µM, inactives show largest response in the series, negative = inhibition, actives largely listed as inhibitors;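 further: the enzyme is Sfp with the accession as filed and its product quenches rhodamine fluorescence; 0% = enzyme reaction without inhibitor and -100% = no enzyme wells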
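Buffer: 50 mM Hepes-Na pH 7.6, 10 mM MgCl2, 0.01% Nonidet P-40, 0.01% BSA. Enzyme 15 nM, pre-exposed to compound 15 min; substrates then added and fluorescence change tracked over 30 min.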
G9a inh – blocks human histone lysine methyltransferase G9a; Q96KQ7; G9a H3K9 monomethylation, AlphaScreen, 2 h; Potency, µM (series often up to 102 µM), without a hit: top-dose activity, negative = inhibition, usual class: inhibitors; 8.8% of 350,000 active; further: on the % scale 0 is the no-effect control and ±100 the full control effect; nearly all actives have a fitted effect of over 75% in size
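Step 1: enzyme (final 20 nM) with compound, 15 min RT. Step 2: substrate peptide 500 nM and SAM 20 uM, 2 h RT. Step 3: anti-H3K9me1 antibody and AlphaScreen beads, 10 min, then plate read.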
HP1b binding inh – inhibitors of HP1-beta chromodomain binding to methylated histone tails; AlphaScreen HP1-beta / biotin-H3K9me3 peptide binding; Potency, µM (highest dose often 114 µM), inactives show at the top dose activity change, negative = inhibition, usual class: inhibitors; P83916; 0.56% of 390,000 active; further: nearly all actives have a fitted effect of over 70% in size
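Compound inhibition of the preformed complex between 50 nM HP1-beta and 50 nM biotinylated H3K9me3 peptide was read by AlphaScreen. Buffer was PBS pH 7.4 with 0.01% Tween-20. Incubations ran 30 min at room temperature, with 10 ug/mL donor/acceptor beads.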
* = called active by the depositor; u = inconclusive; x = no result given; ! = not confirmed by another sample; [ ] = dose if it differs, or a comment. The call rests on the fitted dose curve; in most records, active means well fitted curve in the direction sought with a large enough effect; inconclusive means small, poorly fitted or top-dose-only effect, or another doubt; inactive means no such curve, though single readings can be large; an effect the other way counts as inactive or inconclusive. Potency means the concentration at half of the fitted maximal effect.

SMILES	BAZ2B block	JMJD2A Tudor inh	ALOX12 inh	Sfp inh	G9a inh	HP1b binding inh
CCNC(=O)Nc1ccc(OCC(=O)N2CCCCC2)nc1	x	x	41%	x	x	x
O=C(NCc1ccc(F)cc1)N1CCC(Oc2ncccc2C(=O)N2CCCCC2)C1 (stereo unspecified)	x	x	32%	x	x	x
c1ccc2c(NCCCN3CCOCC3)c3ccccc3nc2c1	-15%	x	-4%	3%	50µM*	x
CCC(=O)c1ccc2c(c1)N(CCCN(C)C)c1ccccc1S2	x	-32%	u	3%	14µM*!	5%
O=C(Nc1ccc2cc[nH]c2c1)c1csc(NC2CC2)n1	x	x	-2%	x	x	x
OCCCCNCc1ccc(OCc2ccc(Cl)cc2)cc1	-1%	-3%	-13%	-4%	18%[59 µM]	12%
COc1cc(C(=O)O/N=C2\C=CC(=O)C(C)=C2)cc(OC)c1OC	-33%	-20%	-10%	-4%	14µM*	22%
CSc1cccc(NC(=O)C2CC(=O)N(Cc3ccccc3)C2)c1 (stereo unspecified)	-19%	-14%	-6%	9%	45µM*	38%
CCOC(=O)c1cc(C)[nH]c(=S)c1C#N	u	6.3µM*	u	40µM*	-1%[0.501 µM]	-14%
O=C(NC(=S)Nc1nc(-c2ccc(Br)cc2)cs1)c1ccco1	5%	4%	-2%	-3%	5%	26%
O=C(NCc1n[nH]c(=S)n1-c1cccc(C(F)(F)F)c1)c1ccc(S(=O)(=O)N2CCCC2)cc1	15%	-32%	u	-14%	13µM*	34%
CCOC(=O)C(=Cc1ccc(C)cc1)C(=O)OCC	x	x	2%	x	x	x
CCN(C(=O)c1ccco1)c1nc(-c2ccc(C)cc2)cs1	x	x	8%	x	x	x
O=C(NCc1ccccc1CN1CCCC1)c1ccccc1Cl	x	x	14%	x	x	x
Cc1nc(-c2ccc(S(=O)(=O)Nc3ccccc3F)cc2)co1	x	x	-1%	x	x	x
COC(=O)[C@@H]1Cc2ncn(Cc3ccc(OC)cc3)c2CN1S(=O)(=O)c1ccc(F)cc1	x	x	27%	x	x	x
c1ccc2c(-c3nn[nH]n3)cccc2c1	-5%	-18%	-11%	10%	8%[59 µM]	22%
CC1CCN(S(=O)(=O)c2ccc(NC(=O)CN3CCCC3)cc2)CC1	71µM*	4µM*	u	4%	10µM*	-26%
COc1ccc(CN2CCN(Cc3ccc(C)cc3)C(CCO)C2)cc1OC (stereo unspecified)	-3%	-16%	-20%	7%	x	17%
Cc1ccc(/C(O)=C2/C(=O)C(=O)N(CCCn3ccnc3)C2c2cccnc2)cc1 (stereo unspecified)	x	-2%	-18%	x	x	22%
CCOC(=O)c1ccc(N=C2C(=S)N(c3ccc(C(=O)OCC)cc3)C(=N)N2/N=C/c2ccccc2)cc1	-3%	u	-24%	-2%	4µM*	-41%
CCc1ccccc1OCC(=O)Nc1ccc(N2CCCC2)cc1C	u	u	x	x	3.2µM*	7%
O=C(c1ccncc1)N(c1ccc(N2CCOCC2)cc1)C(c1ccccc1)c1nc2ccccc2[nH]1 (stereo unspecified)	x	x	11µM*	x	x	x
CCOc1ccccc1NC(=O)CSc1ccc(-c2ccco2)nn1	u	-32%	u	50µM*	25µM*	6%
Oc1c(Cl)cc(Cl)cc1/C=N/c1nccs1	-2%	-18%	21%	50µM*	8.9µM*	16%
CC[C@@H](NC(=O)[C@@H](Cc1ccccc1)NC(=O)CC[C@H]1O[C@@H](n2ccc(=O)[nH]c2=O)[C@H](O)[C@@H]1O)c1ccccc1	x	x	32µM*	x	x	x
CCOC(=O)N1CCN(c2cc3[nH]c(=S)[nH]c3cc2F)CC1	4%	45µM*	u	23%	2.2µM*	-29%
CCOc1ccccc1-c1c2cc(O)c(=O)cc-2oc2cc(O)c(O)cc12	7.1µM*	1µM*	x	32µM*	10µM*	-91%
